The values below come from PubChem BioAssay (NCATS).

Records with an inconclusive call do not appear. Entries that show only a call come without a potency. Active and inactive are the calls of the source. The call rests on the fitted dose curve; in most records, active means well fitted inhibition curve with a large enough effect; inconclusive means small, poorly fitted or top-dose-only effect; inactive means flat fitted curve, though single readings scatter.

Sequence of Calcium and integrin-binding protein 1 (Homo sapiens) (Q99828 whole entry, looked up): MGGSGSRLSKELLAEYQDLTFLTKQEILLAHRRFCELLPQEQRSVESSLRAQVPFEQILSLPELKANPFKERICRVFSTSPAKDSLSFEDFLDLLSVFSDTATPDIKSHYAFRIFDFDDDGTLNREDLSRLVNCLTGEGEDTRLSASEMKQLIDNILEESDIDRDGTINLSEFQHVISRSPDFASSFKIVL

This assay has as its target Calcium and integrin-binding protein 1 (Homo sapiens) (UniProt Q99828). The assay is described as follows: Primary qHTS for Identification of Calcium Integrin Binding Protein 1 (CIB1) Competitor (AID 1508620).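 Further: GST tagged CIB1 binding a fluorescein labelled alphaIIb integrin peptide tracer; top concentration of the series differs between compounds.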 The conditions noted are these: CIB1-GST / FITC-alphaIIb peptide fluorescence polarization; series mostly up to 114 µM. The procedure, abridged: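 CIB1-GST (1 uM final) and compound incubated 15 min at room temperature before adding FITC-alphaIIb peptide tracer (100 nM final). Competition for binding read by fluorescence polarization (ex 480, em 540) after another 15 min at room temperature.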
In general terms: In qHTS, concentration-response curves come from the screen itself.
On to `Cc1ccc(NS(=O)(=O)c2ccc3c(c2)CCC(=O)N3)cc1Cl`, for which the Potency result was “inactive”.

Take `Cc1cc2c(s1)c1cnn(Cc3ccccc3F)c(=O)c1n2Cc1ccccc1F`: the Potency entry was “inactive”.

On to `Cc1nc(-c2ccccc2C(C)C)nc(NCc2ccc(-c3cccnc3)cc2)c1C`, for which the Potency result is “inactive”.

Turning to `Oc1cc(NCc2ccccc2)cc2cccnc12`, the Potency entry is “inactive”.

Turning to `CN(C)c1cccc(-c2nc(N3CCC(C(N)=O)CC3)ncc2F)c1`, the Potency entry was “inactive”.

On to `COc1cccc(-c2nnc3n2N=C(c2c(OC)cccc2OC)CS3)c1`, for which the Potency result was “inactive”.

In the case of `CC(=O)c1ccc(N2CCN(S(=O)(=O)c3ccc4c(c3)C(=O)OC4)CC2)cc1`, the Potency result was “inactive”.

Take `O=C1c2ccccc2C(=O)N1c1cccc2cnccc12`: the Potency result was “inactive”.

In the case of `Cc1cc(-c2nnc3n2CCCCC3)c(C)n1-c1ccc(Br)cc1`, the Potency result was “inactive”.

Consider `N#CC1CCN(c2nc(-c3ccc(Br)cc3)cs2)CC1`, for which the Potency entry was “inactive”.

For the molecule `O=C(O)c1ccc2c(c1)C(=O)N([C@H](Cc1ccc3ccccc3c1)C(=O)O)C2=O`, the Potency entry was “inactive”.

As for `O=C(Nc1cccnc1)c1ccco1`, the Potency result is “inactive”.

`O=C(Nc1ccc(F)c(F)c1)Nc1nnc(-c2ccncc2)s1`: the Potency entry is “inactive”.

In the case of `CC(=O)Nc1sc2c(c1-c1cncnc1)CCNC2`, the Potency result is “inactive”.

As to `N#Cc1nc(NC2CCCC2)c2ncn(-c3cc(F)cc(F)c3)c2n1`, the Potency entry was “inactive”.

Take `COc1cc(O)c(C(CC(=O)N2CCCC2)c2ccc3c(c2)OCO3)c(OC)c1` (stereo not given): the Potency result is “inactive”.

As to `COc1ccnc(NC(=S)N2CCN(c3ccc(Cl)cc3Cl)CC2)c1`, the Potency result was “inactive”.

For `O=C1CCCC2=C1C(c1[nH]ncc1Cl)NC(=S)N2` (stereo not given), the Potency entry is “inactive”.

As to `Cc1cc2c(s1)c1cnn(Cc3ccccc3C)c(=O)c1n2C`, the Potency entry was “inactive”.

Consider `CN(C)[S+](=O)([O-])c1ccc(-c2ccc(=O)n(CC(=O)NCCc3ccccc3)n2)cc1`, for which the Potency result was “inactive”.

Turning to `Cn1ncc(Cl)c1C1N=C(Nc2nc3ccccc3o2)NC2=C1C(=O)CCC2` (stereo not given), the Potency result is “inactive”.

As for `O=C1CCCC2=C1C(c1[nH]ncc1Cl)NC(=NCc1ccccn1)N2` (stereo not given), the Potency entry was “inactive”.

`CCOc1ccc(CCNC(=O)c2ccc3[nH]ccc3c2)cc1OCC`: the Potency entry is “inactive”.

For `O=C(Cc1ccc(Cl)c(Cl)c1)Nc1ccc(S(=O)(=O)Nc2ccccc2)cc1`, the Potency result is “inactive”.

In the case of `COc1cc(OC)cc(-c2nnc3n2N=C(c2c(OC)cccc2OC)CS3)c1`, the Potency entry was “inactive”.

`CC(=O)c1ccc(-c2csc3ncnc(Sc4nnnn4C)c23)cc1`: the Potency entry is “inactive”.

On to `Fc1ccccc1N1CCN(c2nc(-c3cccs3)nc3ccccc23)CC1`, for which the Potency result is “inactive”.

For the molecule `CC1=C(C(=O)Nc2ccccc2C)C(c2ccccc2Br)N=C(Nc2nc3ccccc3o2)N1` (stereo not given), the Potency entry was “inactive”.

For the molecule `NC(=O)c1ccc(-c2noc(-c3cccc(Cl)c3)n2)cc1`, the Potency result is “inactive”.

Regarding `COC(=O)C1CCc2sc(NC(=O)Cc3ccccc3)c(C(=O)Nc3ccc(Cl)cc3)c21` (stereo not given), the Potency result was “inactive”.

Turning to `N#Cc1nc(-c2cccc3ccccc23)oc1N`, the Potency entry is “inactive”.

As to `CC(=O)NC(C)c1cc(Cl)c2ccccc2c1O` (stereo not given), the Potency result is “inactive”.

For the molecule `S=C(Nc1cc(Cl)ccn1)N1CCN(c2ccc(Cl)c(Cl)c2)CC1`, the Potency entry is “inactive”.

On to `COc1cc(-c2ccc3ncnc(NCc4ccc(C)o4)c3c2)cc(OC)c1OC`, for which the Potency result was “inactive”.

Turning to `Cc1cc2c(s1)c1cnn(Cc3ccc(F)c(Cl)c3)c(=O)c1n2C`, the Potency entry was “inactive”.

On to `Cc1cc(C)n2ncc(C(=O)Nc3ccc(Br)cc3)c2n1`, for which the Potency result was “inactive”.

For `COc1cccc(Nc2nn3c(=O)c4ccccc4nc3s2)c1`, the Potency entry was “inactive”.

As to `Cc1cccc(-n2cnc3cc(C(=O)N4CCCCC4)ccc32)c1`, the Potency entry was “inactive”.

Regarding `S=P(c1ccccc1)(c1ccccc1)c1nc(CCCc2ccccc2)n2ccccc12`, the Potency entry is “inactive”.

With `COc1cccc(CNc2ccc(S(=O)(=O)Nc3ncc(C)s3)cc2)c1O`, the Potency entry was “inactive”.
